Compounds with a hit are over-represented: about 1.3% of the library has one in this group of screens.
S1P2 antag: S1P2 (human) receptor antagonism; O95136; cell-based S1P2 antagonist assay, inhibition at 5 uM; inhibition, % at 5 µM; actives 0.21% (n = 97,000); in the data active = inhibition above about 45%;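 also: CRE beta-lactamase reporter cells expressing human S1P2 stimulated with S1P; 0% = agonist at EC80 alone and 100% = agonist plus reference antagonist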
Target sequence (O95136 whole entry, looked up): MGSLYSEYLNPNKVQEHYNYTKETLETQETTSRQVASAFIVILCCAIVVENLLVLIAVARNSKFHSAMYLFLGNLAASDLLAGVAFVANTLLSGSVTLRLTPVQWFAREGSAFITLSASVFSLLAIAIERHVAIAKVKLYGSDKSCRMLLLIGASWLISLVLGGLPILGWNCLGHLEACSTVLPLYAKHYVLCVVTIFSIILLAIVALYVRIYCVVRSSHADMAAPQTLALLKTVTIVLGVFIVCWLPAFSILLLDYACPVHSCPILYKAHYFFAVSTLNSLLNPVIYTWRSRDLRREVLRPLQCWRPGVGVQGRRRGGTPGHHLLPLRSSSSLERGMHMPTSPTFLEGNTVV
S1P2 ag: S1P2 (human) receptor agonism; O95136; S1P2-expressing cell line, agonist reporter read-out; activation, % at 4.5 µM; actives 0.46% (n = 97,000); AID 729; in the data active = activation above about 16%;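 also: 0% = vehicle low control and 100% = maximal reference agonist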
Candida biofilm: kills Candida albicans biofilms. C. albicans biofilm + clotrimazole, Alamar Blue. inhibition, % at 6 µM. actives 0.14% (n = 85,000). AID 834;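 active = inhibition above 20%; inactive = inhibition below 20%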;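 also: preformed 24 hr biofilms exposed to compound for 48 hr; 0% = biofilm without compound and 100% = blank killed by clotrimazole plus chlorhexidine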
Phagocyt inh: macrophage phagocytosis inhibition. J774A.1 macrophage IgG-bead phagocytosis, imaging. inhibition, % at 5 µM. actives 0.07% (n = 110,000). AID 1029;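 active = inhibition above the mean of the plate negative controls plus 5 SD, cut at about 13% in these data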;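 also: phagocytic index as fraction of beads internalized from green versus red external bead signal; plate controls were DMSO negative control for no effect and cytochalasin-D positive control for full effect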
GALR2 blocker: GALR2 (human) receptor antagonism | O43603 | GALR2-expressing cells, antagonist mode | inhibition, % at 4 µM | actives 0.39% (n = 140,000) | AID 828; in the data active = inhibition above about 27%;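 also: cells stimulated with galanin 1-16 at roughly its EC80; 0% = agonist challenge control and 100% = basal control without agonist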
GALR2 agonist: activates the human galanin receptor 2. GALR2-expressing cells, agonist activation read-out. activation, % (test concentration not listed). AID 803. actives 0.48% (n = 140,000); in the data active = activation above about 5%, passing the limit was not always enough;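 also: 0% = vehicle buffer wells and 100% = reference agonist at full effect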
Starred values were filed as active, the others as inactive; x = not tested or not shown; [ ] = another dose, or the depositor's remark.

SMILES	S1P2 antag	S1P2 ag	Candida biofilm	Phagocyt inh	GALR2 blocker	GALR2 agonist
Cc1ccc(Cn2ncc(Cl)c(Cl)c2=O)cc1	x	x	x	x	22	0
CCOC(=O)c1cnc(-n2nc(C)cc2C)nc1NC1CCCCC1	91*	-11	6	2	0	0
CCc1nc(NCCC(C)C)c(C#N)c2c1CCCC2	-18	-5	3	-1	10	-1
Cc1ccc(SCC(=O)Nc2ccc(N3CCN(C)CC3)c(F)c2)cc1	9	-5	x	-2	-13	7.8*
COCC(C)n1c(C)cc(C(=O)CSc2nnc(Nc3ccccc3F)s2)c1C (stereo not drawn)	14	-5	4	2	-4	-1
COc1ccccc1N1CCN(C(=O)c2ccc3[nH]c4c(c3c2)CC(C)CC4)CC1 (stereo not drawn)	x	x	x	-2	5	0
CCOC(=O)c1[nH]c2ccc(F)cc2c1NC(=O)c1cc(OC)c(OC)c(OC)c1	-33	18*	6	0	6	-1
Cc1cccc2sc(NNC(=O)c3ccc(S(=O)(=O)N4CCc5ccccc5C4)cc3)nc12	x	x	x	x	8	-1
Cc1cccc(/C=N/Nc2cc(N3CCOCC3)nc(N3CCOCC3)n2)c1	x	x	x	-1	3	0
CCC(C)NC(=O)C1CCCN(S(=O)(=O)c2ccc(-n3cnnn3)cc2)C1 (stereo not drawn)	-1	-6	4	-2	-2	0
COc1cc2c(cc1OC)C1=C(C#N)CC/C(=N\S(=O)(=O)c3ccccc3)N1CC2	-51	49*	6	0	-4	-1
COc1cc2c(cc1OC)-c1cc(N3CCCCCC3)nc(=O)n1CC2	-26	36*	x	-1	-6	0
CCCCn1nc(NC(=O)c2cccs2)c2cc3cc(OC)ccc3nc21	35	12	6	0	1	6.8*
COc1ccc(Cl)cc1N(CC(=O)Nc1ccccc1SC)S(C)(=O)=O	-2	-5	1	1	-12	0
COc1ccc(CC(=O)Nc2cccc(-c3nnc(-c4ccc(C)cc4)o3)c2)cc1OC	x	x	x	x	26	-2
CC1(C)Cc2ccccc2C(NNC(=O)c2ccccn2)=N1	1	-1	5	x	6	-1
Cc1noc2ncnc(Sc3ccc(Cl)cc3)c12	34	-4	9	1	18	-2
CC(C)Cn1c(N)c(C(=O)CSc2ccc3c(c2)OCCO3)c(=O)n(C)c1=O	54*	-3	1	x	11	-2
COc1cccc(C2CC(=O)Nc3cc(OC)c(OC)c(OC)c32)c1OC (stereo not drawn)	3	-7	5	44*[artifact]	-15	-2
N#Cc1c(NCCN)nc(-c2ccco2)c2c1CCCC2	-47	20*	3	-2	-12	6
CN=C1S/C(=C\c2cc(C)n(-c3ccccc3F)c2C)C(=O)N1C	2	-4	x	2	2	-3
O=C(CSc1nc2c(c(=O)n1-c1ccc(Cl)cc1)SCC2)N1CCOCC1	-8	21*	4	-1	-6	-1
CCOC(=O)c1sc2c(c1C)C(c1cccs1)C1=C(CCCC1=O)N2 (stereo not drawn)	-46	31*	7	1	-8	9.2*
O=S(=O)(Cc1ccc(Cl)cc1)NCC1CCCO1 (stereo not drawn)	-22	63*	3	-1	-6	1
COc1cc2nc3c4ccccc4n(CC#N)c3nc2cc1OC	-20	8	3	-1	5	-1
SMILES	S1P2 antag	S1P2 ag	Candida biofilm	Phagocyt inh	GALR2 blocker	GALR2 agonist
Nc1nc(Br)c2c(F)cccc2c1-c1ccc(Cl)cc1	-8	38*	x	x	7	13*
COc1ccccc1-c1nn2c(-c3ccccc3Cl)nnc2s1	x	x	7	-1	x	x
Cc1ccccc1CN(c1ccc(C(=O)NCCC2=CCCCC2)cc1)S(C)(=O)=O	6	-2	4	3	-7	-1
O=c1c2c(-c3ccccc3)csc2ncn1/N=C/c1c2ccccc2cc2ccccc12	15	18*	x	-2	-11	-1
Cc1nc2c(-c3ccc(F)cc3)c(C)nn2c(C)c1CCC(=O)NCCN1CCOCC1	-11	-5	5	0	1	-1
Cc1nn(-c2cccc(Cl)c2)c(Cl)c1/C=N/NC(=O)c1cccs1	x	x	x	-4	-3	5.0*
C[N+]1=C(/C=C/Nc2ccccc2Cl)C(C)(C)c2ccccc21	x	x	x	-14	4	0
Cc1ccc2nc(-c3ccc(SCC(=O)Nc4nnc(C)s4)nc3)[nH]c2c1	x	x	x	-10	13	5.3*
Cc1cc(C)n2nc(S(=O)(=O)N(C)c3ccccc3)nc2n1	-5	52*	-1	0	2	0

Screens from PubChem BioAssay.
